Measured values as given in the supplement of paper PMC7801607.

Experiments:
CHO = test: % viability of CHO cells (MTT); higher = less toxic; conditions: 48 h
Method in brief: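 Viability was given as a percentage of untreated cells and measured colorimetrically by the tetrazolium (MTT) assay. Before this, CHO cells at 10^6 cells/well in 200 µL attached overnight, then received fresh medium containing compound at 2 or 20 µM for 48 h.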

HepG2-A16-CD81 = test: % inhibition of HepG2 viability (CellTiter-Glo); higher = more toxic; conditions: 5 µM
[1] = system: Plasmodium falciparum NF54 stage IV/V gametocytes; test: % inhibition of gametocyte viability (PrestoBlue); higher = more inhibition; conditions: 48 h
Method in brief: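 Values are percent inhibition of gametocyte viability, normalised to vehicle and kill controls in a single run. Stage IV/V NF54 gametocytes (2% gametocytaemia, 5% haematocrit, 100 µL/well) were held with compound at 1 or 5 µM for 48 h at 37 °C, stationary and hypoxic. Viability was read as 612 nm fluorescence on 70 µL of supernatant after a 2 h incubation with 10 µL PrestoBlue.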

[2] = system: Plasmodium falciparum NF54 asexual blood stage; test: % inhibition of asexual blood stage proliferation (pLDH); higher = more inhibition; conditions: 72 h
Method in brief: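 Using 96-well plates, the screen was run twice on separate occasions with Plasmodium falciparum NF54 ring-stage cultures at 1% haematocrit and 2% parasitaemia. Each culture was exposed to compound at 2 or 20 µM for 72 h at 37 °C under a gas mix of 4% CO2, 3% O2 and 93% N2. After incubation, the parasite lactate dehydrogenase assay was read colorimetrically at 620 nm. From this readout, percent inhibition of asexual proliferation was derived against control wells.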

[3] = system: Plasmodium falciparum NF54 stage IV/V gametocytes; test: % inhibition of gametocyte viability (ATP bioluminescence); higher = more inhibition; conditions: 24 h
Method in brief: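 Viability of stage IV/V NF54 gametocytes is given as percent inhibition, normalised to control wells in a single run. Gametocytes enriched on density gradients were seeded at 30,000 per well in 96-well plates with compound at 1 or 5 µM and held at 37 °C for 24 h. ATP was then read with the Promega BacTiter Glo bioluminescence system.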

[4] = system: Plasmodium falciparum NF54 stage IV/V gametocytes; test: % inhibition of gametocyte viability (luciferase reporter); higher = more inhibition; conditions: 48 h
Method in brief: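 Stage IV/V gametocytes of the NF54-Pfs16-GFP-Luc line (2% gametocytaemia, 2% haematocrit) were exposed to compound at 1 or 5 µM. Incubation was 48 h at 37 °C, stationary and hypoxic. Luminescence was read on 30 µL lysate plus 30 µL Promega luciferin substrate on a GloMax-Multi+ reader with 10 s integration. Percent inhibition was normalised to DMSO and kill controls from a single run.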

[5] = system: Plasmodium berghei ANKA liver stage in HepG2-A16-CD81; test: % inhibition of liver stage parasite viability (luciferase); higher = more inhibition; conditions: 5 µM; 48 h
Protocol: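 Single-concentration screen of the MMV Pandemic Response Box. P. falciparum NF54 asexual blood stages: pLDH assay, 72 h at 37 °C, 2 and 20 µM, n=2. Stage IV/V gametocytes (NF54): luciferase reporter (NF54-Pfs16-GFP-Luc, 48 h), ATP bioluminescence (24 h) and PrestoBlue (48 h) at 1 and 5 µM, n=1. P. berghei liver stage (luciferase in HepG2-A16-CD81, 48 h post infection) at 5 µM, n=4. All normalised to DMSO and kill controls as % inhibition.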
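Throughout, for % inhibition of HepG2 viability (CellTiter-Glo): HepG2-A16-CD81 hepatoma cells plated as in the liver-stage assay but without sporozoites, with DMSO wells as negative and 25 µM puromycin as positive control.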

SMILES | % viability of CHO cells (CHO; 2 µM) | % viability of CHO cells (CHO; 20 µM) | % inhibition of HepG2 viability (HepG2-A16-CD81) | % inhibition of gametocyte viability ([1]; 1 µM) | % inhibition of gametocyte viability ([1]; 5 µM) | % inhibition of asexual blood stage proliferation ([2]; 2 µM) | % inhibition of asexual blood stage proliferation ([2]; 20 µM) | % inhibition of gametocyte viability ([3]; 1 µM) | % inhibition of gametocyte viability ([3]; 5 µM) | % inhibition of gametocyte viability ([4]; 1 µM) | % inhibition of gametocyte viability ([4]; 5 µM) | % inhibition of liver stage parasite viability [5]
CCOc1ccc(C(=O)NCCc2ccccc2)cc1 | 119% | 77.8% | 1.88% | 31.4% | 70.5% | 34% | 76.1% | 6.61% | < 0% | < 0% | 64.1% | -19.9%
CC(C)(C)c1ccc(OCCn2nc(C(=O)O)c3ccccc3c2=O)cc1 | 100% | 104% | 1.37% | < 0% | < 0% | 4.78% | 19.9% | < 0% | < 0% | < 0% | < 0% | 3.4%
FC(F)(F)Oc1ccc(Nc2ccc3cccc(Cl)c3n2)cc1 | 101% | 86.1% | 0.506% | 16.2% | < 0% | 31% | 98% | 4.02% | < 0% | < 0% | < 0% | 18%
CC(C)(C)c1cccc(-c2nc3cc(C(=N)N)ccc3[nH]2)c1O | 98.4% | 106% | -1.3% | < 0% | 41.8% | 21.4% | 79.9% | 0.668% | 3.93% | < 0% | 14.8% | 26.2%
CC(=O)Nc1cc(NS(=O)(=O)c2ccc(Cl)cc2)cc2c(Cl)n[nH]c12 | 108% | 81.2% | 2.74% | 21.4% | 50% | 20.6% | 75% | 6.24% | 3.03% | < 0% | < 0% | 11.8%
CCNC(=O)Nc1cc(-c2ccccc2)c(-c2cncc(C(=O)O)c2)cn1 | 109% | 94% | -1.59% | 19.7% | 30.2% | -11.2% | -0.305% | < 0% | < 0% | < 0% | < 0% | 41.3%
C[C@H](NC(CC(=O)c1ccccc1C(F)(F)F)C(=O)O)c1ccccc1 (some centres undefined) | 119% | 58.9% | 0.323% | 20.3% | 77.3% | 34.4% | 108% | 11.3% | 35.8% | < 0% | 56.4% | 36.5%
CCN(CC)CCn1c(=N)n(CC(O)COc2ccc(Cl)cc2Cl)c2ccccc21 (centres undefined) | 98.9% | 0.284% | 2.98% | < 0% | < 0% | 95.4% | 101% | 82.2% | 90.7% | < 0% | 91.6% | 42.1%
CC(C)(C)c1cc(CCC(=O)N2CCC2)cc(C(C)(C)C)c1O | 94.2% | 74.4% | 0.292% | < 0% | < 0% | 4.95% | 69.6% | < 0% | < 0% | < 0% | < 0% | 21.9%
CC(Cc1ccccc1)C(=O)Nc1ccc(Cl)cc1C(=O)O (centres undefined) | 102% | 99.8% | 5.78% | < 0% | < 0% | 35.5% | 76.5% | < 0% | < 0% | 13.7% | 11.5% | 8.73%
N=C(N)NCCCCC(=O)Nc1cc(C(F)(F)F)cc(NC(=O)c2cc(C(=O)Nc3cc(C(F)(F)F)cc(NC(=O)CCCCNC(=N)N)c3O[C@@H]3CCNC3)ncn2)c1O[C@@H]1CCNC1 | 120% | 43% | 15% | < 0% | < 0% | 76.8% | 114% | 9.98% | 39.3% | 19.3% | 78.2% | 35.9%
O=S(=O)(NCB(O)O)c1cc2c(Cl)ccc(Cl)c2s1 | 91.2% | 59.2% | 30.9% | 22.6% | 27.1% | -17.5% | -8.49% | < 0% | < 0% | < 0% | < 0% | 
CNc1nc(=O)[nH]cc1F | 95.1% | 98.5% | -2.31% | < 0% | 8.84% | -10.3% | -14.1% | < 0% | < 0% | < 0% | < 0% | 
COc1ccc(COc2cc3oc(=O)c4cc(C(C)O)ccc4c3cc2OC)cc1 (centres undefined) | 81.5% | 74.4% | 6.8% | 11% | 11.6% | 35.7% | 80.4% | 6.77% | < 0% | < 0% | < 0% | 
CCN(CC)S(=O)(=O)c1ccc(Cl)c(C(=O)Nc2sc3c(c2C#N)CCCC3)c1 | 100% | 109% | 20.9% | < 0% | < 0% | 0.194% | 18.9% | < 0% | < 0% | < 0% | 9.16% | 
O=C(NCc1ccc(F)cc1)c1c(O)c2ncccc2[nH]c1=O | 121% | 91.5% | 5.33% | < 0% | 20.1% | 54.8% | 31.4% | 3.16% | < 0% | 5.58% | < 0% | 
Oc1c(C(Nc2ccccn2)c2ccccc2)ccc2cccnc12 (centres undefined) | 115% | 68.7% | 10.2% | 49% | 26.9% | 71.8% | 88.8% | < 0% | 40.6% | 0.252% | 33.3% | 
CC[C@@H](CO)NCCN[C@@H](CC)CO | 85% | 50.4% | -1.81% | < 0% | 25% | 42.9% | 37.6% | 0.155% | 0.768% | < 0% | < 0% | 
CC(C)(C)NC(=O)N[C@H](C(=O)N1C[C@H]2[C@@H]([C@H]1C(=O)NC(CC1CCC1)C(=O)C(N)=O)C2(C)C)C(C)(C)C (some centres undefined) | 108% | 50.4% | 9.51% | 4.37% | 8.14% | 36.6% | 73.7% | < 0% | < 0% | < 0% | < 0% | 
O=[N+]([O-])c1ccc2c(CCc3c[nH]c4ccccc34)c[nH]c2c1 | 101% | 143% | 0.942% | < 0% | 28% | 61.5% | 92.7% | < 0% | < 0% | < 0% | < 0% | 
CCc1cc(CCCOc2c(C)cc(-c3noc(C(F)(F)F)n3)cc2C)on1 | 92.1% | 110% | -0.702% | < 0% | < 0% | 40.1% | 94.3% | 7.22% | 9.64% | 8.61% | 13.1% | 
Cc1cc(NS(=O)(=O)c2ccc(-c3ccc(F)cc3F)cc2)no1 | 95.4% | 116% | 1.14% | 2.55% | 66.2% | -0.00494% | -3.92% | 0.517% | < 0% | < 0% | < 0% | 
Cc1[nH]c2ccccc2c1CCNCc1ccc(/C=C/C(=O)NO)cc1 | 76.4% | 37.9% | 54.5% | 19.9% | 34.4% | 62.2% | 79.9% | < 0% | < 0% | 31.8% | 3.05% | 
